Measured values as given in PubChem BioAssay (Tox21).
Records with an inconclusive call do not appear. A call without a number means that no potency is given here. Calls of active or inactive are those of the source. Unless noted, calls come from the whole dose curve; as a rule, active = well fitted curve in the direction sought with a large enough effect in the repeat runs; inconclusive = weak or mixed curves; inactive = no such curve, though single readings can be large; an effect the other way counts as inactive or inconclusive.

Columns and labels:
[1] = qHTS assay to identify small molecule antagonists of the estrogen related receptor (ERR) signaling pathway (AID 1224819; note: nearly all actives have a fitted effect of over 50% in size; note: potency is the fitted concentration of half-maximal effect)
Procedure, shortened: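 Compounds dissolved in DMSO were pin-transferred onto ERR cells that had been plated 6 h earlier, and cells were then incubated 18 h at 37 C; signal was luciferase luminescence via One-Glo.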

[2] = qHTS assay to identify small molecule agonists of the estrogen related receptor (ERR) signaling pathway (AID 1224820)
Procedure, shortened: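 Luminescence readout (One-Glo, 30 min RT) from NTP-supplied ERR cell line exposed to compounds for 18 h at 37 C. Cells seeded 2,000 per well and pre-incubated 6 h before pin-tool compound transfer.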

[3] = tested on: estrogen-related receptor alpha (ERRalpha) with PGC-1alpha coactivator, human; experiment: qHTS assay to identify small molecule antagonists of the estrogen related receptor signaling pathway with the pleiotropic PPARgamma coactivator (PGC) (AID 1224821; calls by dose curve; note: nearly all actives have a fitted effect of over 50% in size; note: potency is the fitted concentration of half-maximal effect)
Procedure, shortened: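 PGC/ERR reporter cells; 6 h pre-incubation 37 C/5% CO2; pin-tool compound in DMSO, 18 h 37 C; One-Glo added, 30 min RT; luminescence read. qHTS antagonist mode.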

[4] = qHTS assay to identify small molecule agonists of the estrogen related receptor signaling pathway with the pleiotropic PPARgamma coactivator (PGC) (AID 1224823); note: potency is the fitted concentration of half-maximal effect
Procedure, shortened: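 Luminescence readout (One-Glo, 30 min RT) from PGC/ERR cell line treated 18 h at 37 C with pin-tool-delivered DMSO compound solutions; cells plated 6 h before dosing. Quantitative HTS format.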

[5] = qHTS assay to identify small molecule antagonists of the estrogen related receptor signaling pathway with the pleiotropic PPARgamma coactivator (PGC) cell viability counter screen (AID 1224822; note: potency is the fitted concentration of half-maximal effect)
Procedure, shortened: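 Counter screen for cell viability: PGC/ERR cells, 6 h pre-incubation after plating, 17.5 h compound exposure at 37 C, fluorescence from CellTiter-Fluor after 30 min.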

SMILES | Potency [1] | Potency [2] | Potency [3] | Potency [4] | Potency [5]
O=C1NCc2c1c1c3ccccc3[nH]c1c1[nH]c3ccccc3c21 | 2.76 µM (active) | inactive | inactive | inactive | –
CC(C)(C)c1ccc(S(=O)(=O)/C=C/C#N)cc1 | inactive | inactive | – | inactive | –
COc1cc2c(CCNC(C)=O)c[nH]c2cc1O | inactive | inactive | – | inactive | inactive
COc1ccc(C(=O)/C(Cc2cc(OC)c(OC)c(OC)c2)=C(\C(=O)O)c2ccc3c(c2)OCO3)cc1 | 10.2 µM (active) | inactive | – | inactive | 18.8 µM (active)
Oc1cc2c(c(Cl)c1O)CCNCC2c1ccccc1 (stereo not given) | 8.41 µM (active) | inactive | – | inactive | –
CNCCc1cnc(CCC(c2ccccc2)c2ccccc2)[nH]1 | inactive | inactive | inactive | inactive | –
COc1cc(OC)cc(-c2cc3cnc(N)nc3nc2NC(=O)NC(C)(C)C)c1 | 20.3 µM (active) | inactive | – | inactive | inactive
C=CCc1cccc(/C=N/NC(=O)CN2CCN(Cc3ccccc3)CC2)c1O | 3.9 µM (active) | inactive | – | inactive | –
Cn1c(=O)c(-c2c(Cl)cccc2Cl)cc2cnc(Nc3ccc(N4CCOCC4)cc3)nc21 | 4.38 µM (active) | inactive | inactive | 0.0531 µM (active) | –
CCN(CC)CCOc1ccc(Nc2ncc3cc(-c4c(Cl)cccc4Cl)c(=O)n(C)c3n2)cc1 | 9.08 µM (active) | inactive | – | 0.0908 µM (active) | 1.74 µM (active)
COc1ccc(NC(=O)/C=C/c2ccc(Cl)cc2)cc1 | inactive | – | inactive | – | inactive
N#C/C(=C\c1ccc(O)c(O)c1)C(=O)Nc1ccccc1 | inactive | – | inactive | – | –
CCc1ccc(/C=C2/SC(=S)NC2=O)cc1 | inactive | inactive | – | inactive | –
O=C1c2ccccc2-c2n[nH]c3cccc1c23 | 26.6 µM (active) | inactive | inactive | inactive | –
CC1(C)C(=O)N(CCN2CCC(C(=O)c3ccc(F)cc3)CC2)c2ccccc21 | 21.1 µM (active) | inactive | – | inactive | –
Oc1cc2c(cc1O)CN(C(=S)NCCc1ccc(Cl)cc1)CCC2 | – | inactive | inactive | inactive | inactive
C=CCN1CCc2c(cc(O)c(O)c2Br)[C@@H](c2ccccc2)C1 | – | inactive | – | inactive | inactive
CC(=O)/C=C1\C(=O)N(C)c2ccccc21 | – | inactive | 28.7 µM (active) | inactive | –
CCN(CC)CC#CCOC(=O)C(O)(c1ccccc1)C1CCCCC1 (stereo not given) | – | inactive | – | inactive | –
COC(=O)C1=C(C)NC(C)=C([N+](=O)[O-])C1c1ccccc1C(F)(F)F (stereo not given) | – | inactive | – | inactive | –
Cc1ccccc1/C=C/C1=NCCN1 | – | inactive | – | inactive | –

SMILES | Potency [1] | Potency [2] | Potency [3] | Potency [4] | Potency [5]
CCCCS(=N)(=O)CC[C@H](N)C(=O)O (stereo not given in full) | inactive | – | inactive | inactive | inactive
COC1=C(OC)C(=O)c2ccccc2C1=O | 11 µM (active) | – | – | inactive | –
NC(=NCc1ccccc1)NC(=O)c1nc(Cl)c(N)nc1N | – | inactive | inactive | inactive | –
COC(=O)C1=C(C)NC(C)=C(C(=O)OC)C1c1cccc(NC(=O)NCCCN2CCC(c3cccc(OC)c3)CC2)c1 | – | inactive | 31 µM (active) | inactive | 20.3 µM (active)
CCCOC(=O)c1c(-c2ccccc2)nc(CC)c(C(=O)SCC)c1CCC | – | inactive | inactive | inactive | inactive
O=C(/C=C/c1ccc(O)c(O)c1)OCCc1ccccc1 | – | inactive | inactive | 14.4 µM (active) | inactive
CCCCCCCCCCC(C)(C)C(=O)Nc1c(OC)cc(OC)cc1OC | – | inactive | inactive | inactive | inactive
COc1ccc(/C=C/c2nc(NCCCN(C)C)c3ccccc3n2)cc1 | – | inactive | 23.7 µM (active) | inactive | –
O=C(CCc1ccncc1)NNC(=O)N1Cc2ccccc2Oc2ccc(Cl)cc21 | – | inactive | – | inactive | inactive
O=[N+]([O-])c1ccc(-c2nc(-c3ccc(F)cc3)c(-c3ccncc3)[nH]2)cc1 | – | inactive | – | inactive | –
CC(C)N(CCC(=O)c1ccc2ccccc2c1)Cc1ccccc1 | – | inactive | 19.9 µM (active) | inactive | –
O=C1Nc2ccc(I)cc2/C1=C/c1cc(Br)c(O)c(Br)c1 | – | inactive | inactive | inactive | inactive
OC1(c2ccc(Cl)cc2)CCN(Cc2c[nH]c3ccccc23)CC1 | – | inactive | inactive | – | –
CN1CCCC1CCOC(C)(c1ccccc1)c1ccc(Cl)cc1 (stereo not given) | – | inactive | inactive | inactive | –
Cc1cccc(C2CN(C)CCc3c2cc(O)c(O)c3Cl)c1 (stereo not given) | – | inactive | inactive | inactive | –
COc1cccc2c1[C@@H]1CN(CCCCn3c(=O)[nH]c4c(sc5ncc(-c6ccccc6)nc54)c3=O)C[C@@H]1CO2 | – | inactive | inactive | – | –
C[C@H](Cc1ccc(O)c(O)c1)[C@@H](C)Cc1ccc(O)c(O)c1 | – | inactive | inactive | inactive | inactive
N#C/C(=C\c1ccc(-c2cc(Cl)ccc2Cl)o1)C(=O)Nc1cccc2ncccc12 | – | inactive | inactive | – | 14.4 µM (active)
Clc1ccc2c(c1)N=C(N1CCNCC1)c1ccccc1N2 | – | inactive | inactive | – | –
Nc1nc(N)c(N=O)c(OCC2CCCCC2)n1 | – | inactive | inactive | inactive | –
